How the values were obtained:
Experiment in all cases: DAPPL (digital affinity profiling via proximity ligation, sequencing); 10 mM Tris-HCl pH 7.5, 50 mM NaCl, 1 mM DTT, 4% glycerol, room temperature, 30 min; GST-TFs on glutathione beads, 16-mer random dsDNA library, 0.1% formaldehyde crosslink after washing; high values mean tight binding
FEV = target: T1, FEV (Homo sapiens, UniProt Q99581 1-238); details: protein: recombinant; tags: N-terminal GST; dsDNA, one strand shown
T1 sequence: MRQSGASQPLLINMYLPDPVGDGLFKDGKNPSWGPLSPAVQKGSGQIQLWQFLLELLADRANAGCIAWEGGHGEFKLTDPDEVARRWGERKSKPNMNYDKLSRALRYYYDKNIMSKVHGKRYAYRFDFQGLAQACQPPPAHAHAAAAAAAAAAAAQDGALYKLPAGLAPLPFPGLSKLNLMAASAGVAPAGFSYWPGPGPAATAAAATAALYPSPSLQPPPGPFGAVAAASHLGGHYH
Outline: (§1)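 Each value of binding signal is a hexamer's read frequency for a factor divided by the same hexamer's frequency in the tag-only sample. Barcoded, bead-captured GST fusions of human transcription factors made in yeast were pooled with that sample and incubated with 200 nmole of a random double-stranded 16-mer DNA library in Tris/NaCl/DTT/glycerol buffer at room temperature for 30 min. Washing, 0.1% formaldehyde crosslinking, proximity ligation, PCR and Illumina NextSeq500 sequencing followed.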

ETV5 = ETV5 (Homo sapiens, UniProt P41161 1-510); details: protein: recombinant; tags: N-terminal GST; dsDNA, one strand shown
ETV5, sequence (P41161 whole entry): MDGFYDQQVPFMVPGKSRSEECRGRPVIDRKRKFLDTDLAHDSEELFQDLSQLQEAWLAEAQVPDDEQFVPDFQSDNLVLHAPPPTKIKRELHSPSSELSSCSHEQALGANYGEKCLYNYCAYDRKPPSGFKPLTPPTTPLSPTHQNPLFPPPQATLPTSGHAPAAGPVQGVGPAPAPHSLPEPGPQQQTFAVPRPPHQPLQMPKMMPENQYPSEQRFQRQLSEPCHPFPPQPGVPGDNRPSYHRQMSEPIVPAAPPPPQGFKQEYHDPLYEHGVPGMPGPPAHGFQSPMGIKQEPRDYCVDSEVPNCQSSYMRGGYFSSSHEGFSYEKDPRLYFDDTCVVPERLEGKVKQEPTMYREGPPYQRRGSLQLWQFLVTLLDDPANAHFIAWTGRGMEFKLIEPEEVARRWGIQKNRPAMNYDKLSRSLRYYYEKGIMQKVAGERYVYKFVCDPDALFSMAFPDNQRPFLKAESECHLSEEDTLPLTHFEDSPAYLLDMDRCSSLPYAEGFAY
Outline: as §1

HSF1 = HSF1 (Homo sapiens, UniProt Q00613 1-529); details: protein: recombinant; tags: N-terminal GST; chain copies: 3; dsDNA, one strand shown
HSF1, sequence (Q00613 whole entry): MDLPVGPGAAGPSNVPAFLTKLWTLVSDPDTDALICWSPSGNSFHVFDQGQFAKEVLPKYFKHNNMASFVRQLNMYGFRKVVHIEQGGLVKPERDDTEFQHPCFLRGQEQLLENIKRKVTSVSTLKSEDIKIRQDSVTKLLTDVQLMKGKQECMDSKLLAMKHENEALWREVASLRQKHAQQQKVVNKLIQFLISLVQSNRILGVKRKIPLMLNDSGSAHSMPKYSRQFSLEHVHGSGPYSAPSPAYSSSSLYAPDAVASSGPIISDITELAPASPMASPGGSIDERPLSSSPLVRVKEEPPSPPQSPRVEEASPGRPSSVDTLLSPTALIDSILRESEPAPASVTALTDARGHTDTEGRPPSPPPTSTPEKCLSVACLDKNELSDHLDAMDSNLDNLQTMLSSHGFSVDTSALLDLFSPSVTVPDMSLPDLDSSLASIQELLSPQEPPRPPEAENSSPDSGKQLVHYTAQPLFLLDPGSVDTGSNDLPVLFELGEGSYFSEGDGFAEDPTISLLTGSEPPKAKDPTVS
Outline: as §1

SPIC = target: T2, SPIC (Homo sapiens, UniProt Q8N5J4 1-248); details: protein: recombinant; tags: N-terminal GST; dsDNA, one strand shown
T2 sequence: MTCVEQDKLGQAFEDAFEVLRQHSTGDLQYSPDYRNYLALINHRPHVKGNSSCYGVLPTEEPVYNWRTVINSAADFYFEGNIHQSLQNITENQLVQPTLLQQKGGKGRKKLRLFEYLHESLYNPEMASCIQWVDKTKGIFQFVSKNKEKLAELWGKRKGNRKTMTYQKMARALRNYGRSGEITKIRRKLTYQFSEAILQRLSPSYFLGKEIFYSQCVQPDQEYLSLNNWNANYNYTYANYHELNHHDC
Outline: as §1

ELF4 = ELF4 (Homo sapiens, UniProt Q99607 1-663); details: protein: recombinant; tags: N-terminal GST; dsDNA, one strand shown
ELF4, sequence (Q99607 whole entry): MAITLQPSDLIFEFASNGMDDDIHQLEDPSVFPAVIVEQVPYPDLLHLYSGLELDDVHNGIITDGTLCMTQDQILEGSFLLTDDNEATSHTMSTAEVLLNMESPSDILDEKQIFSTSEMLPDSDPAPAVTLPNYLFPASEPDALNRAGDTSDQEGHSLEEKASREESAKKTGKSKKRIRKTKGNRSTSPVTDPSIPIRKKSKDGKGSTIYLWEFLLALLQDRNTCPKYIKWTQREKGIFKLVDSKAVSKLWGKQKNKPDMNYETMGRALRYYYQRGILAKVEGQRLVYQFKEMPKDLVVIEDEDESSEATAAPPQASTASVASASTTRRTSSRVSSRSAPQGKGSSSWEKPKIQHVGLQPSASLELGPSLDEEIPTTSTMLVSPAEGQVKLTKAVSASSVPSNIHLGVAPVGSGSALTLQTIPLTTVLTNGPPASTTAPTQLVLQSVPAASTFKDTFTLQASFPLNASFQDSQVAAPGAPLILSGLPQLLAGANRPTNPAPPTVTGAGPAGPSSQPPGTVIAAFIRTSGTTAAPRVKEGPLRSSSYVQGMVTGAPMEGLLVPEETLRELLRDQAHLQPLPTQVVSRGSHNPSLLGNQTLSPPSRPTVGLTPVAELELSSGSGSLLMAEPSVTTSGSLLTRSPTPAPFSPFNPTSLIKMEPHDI
Outline: as §1

ELK4 = target: T3, ELK4 (Homo sapiens, UniProt P28324-2 1-405); details: protein: recombinant; tags: N-terminal GST; dsDNA, one strand shown
T3 sequence: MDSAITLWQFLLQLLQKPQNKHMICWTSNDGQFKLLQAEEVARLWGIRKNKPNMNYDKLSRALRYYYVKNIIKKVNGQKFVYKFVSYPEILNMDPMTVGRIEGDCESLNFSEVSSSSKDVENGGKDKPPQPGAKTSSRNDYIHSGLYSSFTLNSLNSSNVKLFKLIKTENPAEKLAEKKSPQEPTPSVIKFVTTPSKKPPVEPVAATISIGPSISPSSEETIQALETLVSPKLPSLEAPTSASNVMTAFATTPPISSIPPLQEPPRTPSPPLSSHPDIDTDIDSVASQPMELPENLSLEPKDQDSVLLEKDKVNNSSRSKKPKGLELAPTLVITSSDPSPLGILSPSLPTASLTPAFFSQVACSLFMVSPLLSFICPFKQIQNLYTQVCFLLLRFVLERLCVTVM
Outline: as §1

ETV2 = target: T4, ETV2 (Homo sapiens, UniProt O00321 1-342); details: protein: recombinant; tags: N-terminal GST; dsDNA, one strand shown
T4 sequence: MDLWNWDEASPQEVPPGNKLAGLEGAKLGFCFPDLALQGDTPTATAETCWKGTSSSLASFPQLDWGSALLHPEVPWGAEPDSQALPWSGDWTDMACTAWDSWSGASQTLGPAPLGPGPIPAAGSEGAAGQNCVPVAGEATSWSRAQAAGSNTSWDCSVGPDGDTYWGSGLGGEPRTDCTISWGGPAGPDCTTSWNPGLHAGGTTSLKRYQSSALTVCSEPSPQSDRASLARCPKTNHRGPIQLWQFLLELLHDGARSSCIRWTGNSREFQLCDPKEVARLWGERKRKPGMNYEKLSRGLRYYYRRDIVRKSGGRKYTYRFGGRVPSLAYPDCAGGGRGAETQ
Outline: as §1

ELF3 = target: T5, ELF3 (Homo sapiens, UniProt P78545 1-371); details: protein: recombinant; tags: N-terminal GST; dsDNA, one strand shown
T5 sequence: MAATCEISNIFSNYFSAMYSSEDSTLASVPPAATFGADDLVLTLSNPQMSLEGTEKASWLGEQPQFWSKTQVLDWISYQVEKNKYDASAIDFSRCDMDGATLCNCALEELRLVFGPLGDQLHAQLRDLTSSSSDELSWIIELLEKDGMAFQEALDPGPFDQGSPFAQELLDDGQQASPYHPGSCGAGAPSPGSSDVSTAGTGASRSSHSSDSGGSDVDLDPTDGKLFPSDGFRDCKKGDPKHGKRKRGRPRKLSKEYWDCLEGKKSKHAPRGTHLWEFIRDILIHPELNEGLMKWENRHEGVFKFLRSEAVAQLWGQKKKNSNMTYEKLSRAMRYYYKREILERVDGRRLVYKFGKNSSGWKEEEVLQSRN
Outline: as §1

CRX = CRX (Homo sapiens, UniProt O43186 1-299); details: protein: recombinant; tags: N-terminal GST; dsDNA, one strand shown
CRX, sequence (O43186 whole entry): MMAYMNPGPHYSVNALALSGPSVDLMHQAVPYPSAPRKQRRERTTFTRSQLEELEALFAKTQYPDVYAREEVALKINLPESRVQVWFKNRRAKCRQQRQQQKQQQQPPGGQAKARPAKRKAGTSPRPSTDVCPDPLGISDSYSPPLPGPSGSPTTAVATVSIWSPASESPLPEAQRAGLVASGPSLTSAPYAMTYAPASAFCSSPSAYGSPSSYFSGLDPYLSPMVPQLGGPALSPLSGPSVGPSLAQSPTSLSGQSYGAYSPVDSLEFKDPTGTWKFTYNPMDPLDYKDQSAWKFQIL
Outline: as §1

ETV1 = ETV1 (Homo sapiens, UniProt P50549 1-477); details: protein: recombinant; tags: N-terminal GST; dsDNA, one strand shown
ETV1, sequence (P50549 whole entry): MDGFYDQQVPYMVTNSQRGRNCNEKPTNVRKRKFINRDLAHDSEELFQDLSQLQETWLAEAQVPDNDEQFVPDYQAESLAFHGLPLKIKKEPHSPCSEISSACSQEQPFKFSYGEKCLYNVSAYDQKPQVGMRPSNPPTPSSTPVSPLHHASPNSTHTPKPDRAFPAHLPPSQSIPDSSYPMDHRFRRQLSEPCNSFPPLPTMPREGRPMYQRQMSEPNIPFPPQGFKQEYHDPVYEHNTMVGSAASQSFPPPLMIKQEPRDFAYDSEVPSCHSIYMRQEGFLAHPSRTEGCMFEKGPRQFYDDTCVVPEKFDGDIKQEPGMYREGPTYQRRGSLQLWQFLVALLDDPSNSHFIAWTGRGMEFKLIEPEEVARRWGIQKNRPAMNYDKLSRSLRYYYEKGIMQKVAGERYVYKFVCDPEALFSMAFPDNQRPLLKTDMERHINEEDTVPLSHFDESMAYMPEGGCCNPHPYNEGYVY
Outline: as §1

ERF = target: T6, ERF (Homo sapiens, UniProt P50548 1-548); details: protein: recombinant; tags: N-terminal GST; dsDNA, one strand shown
T6 sequence: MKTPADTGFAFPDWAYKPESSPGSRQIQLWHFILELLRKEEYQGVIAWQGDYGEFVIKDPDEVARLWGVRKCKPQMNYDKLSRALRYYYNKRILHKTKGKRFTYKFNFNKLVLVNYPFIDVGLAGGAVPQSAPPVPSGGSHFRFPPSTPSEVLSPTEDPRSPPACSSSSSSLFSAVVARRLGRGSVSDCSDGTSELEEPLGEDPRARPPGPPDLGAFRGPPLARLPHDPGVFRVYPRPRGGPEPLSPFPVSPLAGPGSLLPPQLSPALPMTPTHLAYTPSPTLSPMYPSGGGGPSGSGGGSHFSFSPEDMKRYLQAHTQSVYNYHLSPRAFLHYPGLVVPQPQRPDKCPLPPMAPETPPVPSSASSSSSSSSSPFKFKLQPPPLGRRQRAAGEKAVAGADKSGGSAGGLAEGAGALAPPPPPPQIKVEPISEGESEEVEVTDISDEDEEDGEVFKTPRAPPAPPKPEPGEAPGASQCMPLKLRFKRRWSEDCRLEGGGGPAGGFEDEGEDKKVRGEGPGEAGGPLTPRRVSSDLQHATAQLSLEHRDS
Outline: as §1

ETV3L = target: T7, ETV3L (Homo sapiens, UniProt Q6ZN32 1-361); details: protein: recombinant; tags: N-terminal GST; dsDNA, one strand shown
T7 sequence: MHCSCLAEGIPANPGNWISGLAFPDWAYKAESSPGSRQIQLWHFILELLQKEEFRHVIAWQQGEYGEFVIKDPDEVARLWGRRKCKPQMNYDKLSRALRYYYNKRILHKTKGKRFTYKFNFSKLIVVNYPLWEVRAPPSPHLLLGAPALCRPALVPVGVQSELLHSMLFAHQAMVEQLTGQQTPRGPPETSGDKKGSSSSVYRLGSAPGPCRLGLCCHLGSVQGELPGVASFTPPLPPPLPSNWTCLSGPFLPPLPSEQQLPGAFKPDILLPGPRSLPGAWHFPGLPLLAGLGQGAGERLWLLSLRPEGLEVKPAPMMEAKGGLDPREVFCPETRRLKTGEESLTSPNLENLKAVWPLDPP
Outline: as §1

ETS2 = target: T8, ETS2 (Homo sapiens, UniProt P15036 1-469); details: protein: recombinant; tags: N-terminal GST; dsDNA, one strand shown
T8 sequence: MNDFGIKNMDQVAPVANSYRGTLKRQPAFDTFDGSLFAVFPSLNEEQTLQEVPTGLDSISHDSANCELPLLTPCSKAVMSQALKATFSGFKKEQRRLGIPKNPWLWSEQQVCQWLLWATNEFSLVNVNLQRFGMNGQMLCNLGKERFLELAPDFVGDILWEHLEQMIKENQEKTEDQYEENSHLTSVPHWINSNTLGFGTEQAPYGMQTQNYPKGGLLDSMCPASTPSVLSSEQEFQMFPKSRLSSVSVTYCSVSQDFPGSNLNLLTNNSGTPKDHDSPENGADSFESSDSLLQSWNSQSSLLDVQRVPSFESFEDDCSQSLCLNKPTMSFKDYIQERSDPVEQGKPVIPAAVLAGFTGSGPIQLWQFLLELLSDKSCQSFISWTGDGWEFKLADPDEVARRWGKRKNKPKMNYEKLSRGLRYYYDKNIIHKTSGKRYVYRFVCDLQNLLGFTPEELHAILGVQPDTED
Outline: as §1

SPDEF = target: T9, SPDEF (Homo sapiens, UniProt O95238 1-335); details: protein: recombinant; tags: N-terminal GST; dsDNA, one strand shown
T9 sequence: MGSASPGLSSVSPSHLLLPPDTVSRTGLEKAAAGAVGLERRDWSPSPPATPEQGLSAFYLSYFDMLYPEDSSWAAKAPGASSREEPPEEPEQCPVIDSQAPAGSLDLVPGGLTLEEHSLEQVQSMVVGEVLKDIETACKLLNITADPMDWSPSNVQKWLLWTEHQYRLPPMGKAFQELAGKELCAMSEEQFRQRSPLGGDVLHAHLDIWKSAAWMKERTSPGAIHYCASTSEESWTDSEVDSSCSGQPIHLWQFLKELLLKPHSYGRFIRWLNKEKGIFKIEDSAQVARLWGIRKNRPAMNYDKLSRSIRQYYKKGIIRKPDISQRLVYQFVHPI
Outline: as §1

ETV7 = target: T10, ETV7 (Homo sapiens, UniProt Q9Y603 1-341); details: protein: recombinant; tags: N-terminal GST; dsDNA, one strand shown
T10 sequence: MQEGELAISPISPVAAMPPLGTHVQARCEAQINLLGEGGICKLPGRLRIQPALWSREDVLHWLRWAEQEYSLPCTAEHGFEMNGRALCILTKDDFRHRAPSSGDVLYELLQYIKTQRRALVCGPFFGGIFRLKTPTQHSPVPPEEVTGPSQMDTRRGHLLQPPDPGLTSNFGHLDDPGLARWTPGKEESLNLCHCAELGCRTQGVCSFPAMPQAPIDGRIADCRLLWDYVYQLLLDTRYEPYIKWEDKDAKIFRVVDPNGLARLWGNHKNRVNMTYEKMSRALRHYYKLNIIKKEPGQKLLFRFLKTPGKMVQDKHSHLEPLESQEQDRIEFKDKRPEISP
Outline: as §1

ELF5 = target: T11, ELF5 (Homo sapiens, UniProt Q9UKW6-2 1-255); details: protein: recombinant; tags: N-terminal GST; dsDNA, one strand shown
T11 sequence: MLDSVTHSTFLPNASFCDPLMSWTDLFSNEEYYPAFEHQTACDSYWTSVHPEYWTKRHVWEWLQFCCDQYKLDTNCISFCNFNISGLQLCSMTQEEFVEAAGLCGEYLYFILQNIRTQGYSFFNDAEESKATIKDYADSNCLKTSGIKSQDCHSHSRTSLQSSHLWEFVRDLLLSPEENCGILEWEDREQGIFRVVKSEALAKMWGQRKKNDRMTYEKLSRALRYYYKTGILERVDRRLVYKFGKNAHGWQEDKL
Outline: as §1

ETV3 = target: T12, ETV3 (Homo sapiens, UniProt P41162-2 1-143); details: protein: recombinant; tags: N-terminal GST; dsDNA, one strand shown
T12 sequence: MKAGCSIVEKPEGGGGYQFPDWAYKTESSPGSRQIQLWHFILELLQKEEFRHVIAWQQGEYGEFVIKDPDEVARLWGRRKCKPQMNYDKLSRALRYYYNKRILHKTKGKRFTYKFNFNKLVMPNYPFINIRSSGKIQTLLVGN
Outline: as §1

ETV6 = ETV6 (Homo sapiens, UniProt P41212 1-452); details: protein: recombinant; tags: N-terminal GST; dsDNA, one strand shown
ETV6, sequence (P41212 whole entry): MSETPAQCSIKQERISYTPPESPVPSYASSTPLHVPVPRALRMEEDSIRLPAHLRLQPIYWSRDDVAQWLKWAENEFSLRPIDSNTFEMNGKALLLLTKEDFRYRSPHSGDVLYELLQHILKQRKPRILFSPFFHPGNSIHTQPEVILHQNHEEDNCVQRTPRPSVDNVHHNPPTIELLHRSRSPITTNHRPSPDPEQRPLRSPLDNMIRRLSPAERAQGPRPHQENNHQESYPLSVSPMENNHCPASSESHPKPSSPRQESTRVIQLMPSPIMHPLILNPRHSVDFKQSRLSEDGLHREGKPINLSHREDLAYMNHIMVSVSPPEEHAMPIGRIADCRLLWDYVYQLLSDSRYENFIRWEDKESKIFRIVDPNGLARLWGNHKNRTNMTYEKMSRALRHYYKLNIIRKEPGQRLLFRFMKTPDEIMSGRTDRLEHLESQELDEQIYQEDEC
Outline: as §1

ATGCTC
binding signal (FEV): 1.39 fold enrichment (6-mer frequency, TF over GST control)
binding signal (ETV5): 1.41 fold enrichment (6-mer frequency, TF over GST control)
binding signal (HSF1): 1.43 fold enrichment (6-mer frequency, TF over GST control)
binding signal (SPIC): 1.47 fold enrichment (6-mer frequency, TF over GST control)
binding signal (ELF4): 1.46 fold enrichment (6-mer frequency, TF over GST control)
binding signal (ELK4): 1.32 fold enrichment (6-mer frequency, TF over GST control)
binding signal (ETV2): 1.37 fold enrichment (6-mer frequency, TF over GST control)
binding signal (ELF3): 1.47 fold enrichment (6-mer frequency, TF over GST control)
binding signal (CRX): 1.38 fold enrichment (6-mer frequency, TF over GST control)
binding signal (ETV1): 1.42 fold enrichment (6-mer frequency, TF over GST control)
binding signal (ERF): 1.33 fold enrichment (6-mer frequency, TF over GST control)
binding signal (ETV3L): 1.51 fold enrichment (6-mer frequency, TF over GST control)
binding signal (ETS2): 1.42 fold enrichment (6-mer frequency, TF over GST control)
binding signal (SPDEF): 1.43 fold enrichment (6-mer frequency, TF over GST control)
binding signal (ETV7): 1.37 fold enrichment (6-mer frequency, TF over GST control)
binding signal (ELF5): 1.38 fold enrichment (6-mer frequency, TF over GST control)
binding signal (ETV3): 1.35 fold enrichment (6-mer frequency, TF over GST control)
binding signal (ETV6): 1.44 fold enrichment (6-mer frequency, TF over GST control)

Source: publication PMC7862700, “An all-to-all approach to the identification of sequence-specific readers for epigenetic DNA modifications on cytosine”
